The values below come from PubChem BioAssay (Tox21).

The nature of test [1]: A CellTox Green Cytotoxicity Assay to monitor cytotoxicity in HEK293 cells - 40 hour (AID 1224871). Also: nearly all actives have a fitted effect of over 45% in size. Also: potency is read from the fitted curve at half-maximal effect. The procedure, abridged:
(§1)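 Each value comes from one timepoint of a single continuous run in which HEK293 cells with CellTox Green were exposed to compound for up to 40 h at 37 C, dye fluorescence rising with cell death.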

Test [2] in a line: qHTS RealTime-Glo MT Cell Viability Assay in HEK293 cells - 16 hour (AID 1224872). Also: nearly all actives have a fitted effect of over 50% in size. Also: potency is read from the fitted curve at half-maximal effect. As to activity change, negative = cytotoxicity: top concentration of the series differs between compounds. The procedure, abridged:
(§2)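 Reads taken at 0, 8, 16, 24, 32 and 40 h from the same wells. HEK293 cells (600/well) carried RealTime-Glo reagents from seeding, with compound added after a 5 h settle at 37 C.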

A short description of test [3]: qHTS RealTime-Glo MT Cell Viability Assay in HepG2 cells - 8 hour (AID 1224873). Also: nearly all actives have a fitted effect of over 55% in size. Also: potency is read from the fitted curve at half-maximal effect. The procedure, abridged:
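HepG2 cells (600/well) mixed with RealTime-Glo MT reagent, settled 5 h at 37 C/5% CO2 before compound addition. Nonlytic NanoLuc luminescence from viable-cell prosubstrate reduction read repeatedly during 40 h treatment at 37 C.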

A short description of test [4]: A CellTox Green Cytotoxicity Assay to monitor cytotoxicity in HEK293 cells - 24 hour (AID 1224875). Also: nearly all actives have a fitted effect of over 45% in size. Also: potency is read from the fitted curve at half-maximal effect. As to activity change: series mostly up to about 77 µM. The procedure, abridged: as §1
Test [5] is described as follows: A CellTox Green Cytotoxicity Assay to monitor cytotoxicity in HepG2 cells - 16 hour (AID 1224876). Also: nearly all actives have a fitted effect of over 45% in size. Also: potency is read from the fitted curve at half-maximal effect. The procedure, abridged: (§3)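 Continuous culture of HepG2 cells with a membrane-impermeant DNA dye; rising fluorescence marks dead cells. Compound exposure lasted up to 40 h at 37 C, with reads every 8 h from 0 h.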
Test [6] can be described thus: qHTS RealTime-Glo MT Cell Viability Assay in HepG2 cells - 32 hour (AID 1224877). Also: nearly all actives have a fitted effect of over 55% in size. Also: potency is read from the fitted curve at half-maximal effect. The procedure, abridged: (§4)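 HepG2 suspension premixed with RealTime-Glo reagents is plated at 600 cells per well and left 5 h at 37 C/5% CO2. Compounds in DMSO then go in, and bioluminescence reflecting viable cell number is recorded over 40 h.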
A short description of test [7]: A CellTox Green Cytotoxicity Assay to monitor cytotoxicity in HepG2 cells - 24 hour (AID 1224878). Also: nearly all actives have a fitted effect of over 45% in size. Also: potency is read from the fitted curve at half-maximal effect. The procedure, abridged: as §3
Test [8] is described as follows: A CellTox Green Cytotoxicity Assay to monitor cytotoxicity in HepG2 cells - 40 hour (AID 1224879). Also: nearly all actives have a fitted effect of over 40% in size. Also: potency is read from the fitted curve at half-maximal effect. The procedure, abridged: as §3
Test [9] can be described thus: qHTS RealTime-Glo MT Cell Viability Assay in HEK293 cells - 0 hour (AID 1224880). The procedure, abridged: (§5)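 qHTS format; HEK293 cells with NanoLuc/prosubstrate reagent, 37 C/5% CO2 for 5 h pre-dosing; compounds 23 nL in DMSO; luminescence at each time point reflects viable cells.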
The nature of test [10]: A CellTox Green Cytotoxicity Assay to monitor cytotoxicity in HEK293 cells - 32 hour (AID 1224881). Also: nearly all actives have a fitted effect of over 40% in size. Also: potency is read from the fitted curve at half-maximal effect. The procedure, abridged: as §1
A short description of test [11]: A CellTox Green Cytotoxicity Assay to monitor cytotoxicity in HepG2 cells - 0 hour (AID 1224882). Also: nearly all actives have a fitted effect of over 35% in size. Also: potency is read from the fitted curve at half-maximal effect. The procedure, abridged: as §3
The nature of test [12]: A CellTox Green Cytotoxicity Assay to monitor cytotoxicity in HepG2 cells - 32 hour (AID 1224883). Also: nearly all actives have a fitted effect of over 50% in size. Also: potency is read from the fitted curve at half-maximal effect. The procedure, abridged:
as §3

The nature of test [13]: A CellTox Green Cytotoxicity Assay to monitor cytotoxicity in HEK293 cells - 8 hour (AID 1224884). Also: nearly all actives have a fitted effect of over 35% in size. Also: potency is read from the fitted curve at half-maximal effect. The procedure, abridged:
as §1

Test [14] in a line: qHTS RealTime-Glo MT Cell Viability Assay in HepG2 cells - 16 hour (AID 1224885). Also: nearly all actives have a fitted effect of over 50% in size. Also: potency is read from the fitted curve at half-maximal effect. The procedure, abridged: as §4
Test [15] can be described thus: qHTS RealTime-Glo MT Cell Viability Assay in HEK293 cells - 24 hour (AID 1224886). Also: nearly all actives have a fitted effect of over 50% in size. Also: potency is read from the fitted curve at half-maximal effect. As to activity change, negative = cytotoxicity: top concentration of the series differs between compounds. The procedure, abridged: as §2
Test [16] can be described thus: qHTS RealTime-Glo MT Cell Viability Assay in HEK293 cells - 8 hour (AID 1224887). Also: nearly all actives have a fitted effect of over 50% in size. Also: potency is read from the fitted curve at half-maximal effect. As to activity change, negative = cytotoxicity: top concentration of the series differs between compounds. The procedure, abridged: as §5
The nature of test [17]: qHTS RealTime-Glo MT Cell Viability Assay in HepG2 cells - 0 hour (AID 1224889). Also: nearly all actives have a fitted effect of over 50% in size. The procedure, abridged:
as §4

The nature of test [18]: A CellTox Green Cytotoxicity Assay to monitor cytotoxicity in HepG2 cells - 8 hour (AID 1224890). Also: nearly all actives have a fitted effect of over 45% in size. Also: potency is read from the fitted curve at half-maximal effect. The procedure, abridged:
as §3

The nature of test [19]: A CellTox Green Cytotoxicity Assay to monitor cytotoxicity in HEK293 cells - 16 hour (AID 1224888). Also: nearly all actives have a fitted effect of over 35% in size. Also: potency is read from the fitted curve at half-maximal effect. The procedure, abridged: as §1
A short description of test [20]: qHTS RealTime-Glo MT Cell Viability Assay in HEK293 cells - 40 hour (AID 1224874). Also: nearly all actives have a fitted effect of over 50% in size. Particulars: RealTime-Glo luminescence; max response: stronger effect = lower value. The procedure, abridged: as §5

Each structure is given as a SMILES string. Several values for one entry are separate records, joined by “and”; a condition that tells them apart may be missing. Equal entries are not always repeated. Records with an inconclusive call do not appear. More than one record can exist for a structure, and the calls need not agree. Activity calls are given as the source filed them. Calls follow the shape of the dose curve; as a rule, active = well fitted curve in the direction sought with a large enough effect in the repeat runs; inconclusive = weak or mixed curves; inactive = no such curve, though single readings can be large; an effect the other way counts as inactive or inconclusive.
% is scaled to controls: 0 for no effect and ±100 for the full control effect.

In the case of `Cc1cccc(N(C)C(=S)Oc2ccc3c(c2)C2CCC3C2)c1` (centres undefined), the Potency result in test [1], in [2], in [3], in test [4], in test [5] and in test [6] was “inactive” throughout. The Potency result in [7], in test [8], in test [9], in [10], in [11] and in test [12] was “inactive” throughout. The Potency entry in [13], in test [14], in test [15], in test [16], in test [17] and in [18] was “inactive” throughout.
In the case of `CC(NN)c1ccccc1` (centres undefined), the cytotoxicity increase in test [1] is -15.6% [at 15.8 µM] (inactive); in test [5] it was -2.37% [at 15.8 µM] (inactive); in test [8], 0.373% [at 15.8 µM] (inactive); in test [10], -15.1% [at 15.8 µM] (inactive); in test [12], -12.7% [at 15.8 µM] (inactive); in test [13], -1.23% [at 15.8 µM] (inactive). Also, the cytotoxicity increase in test [18] is -3.04% [at 15.8 µM] (inactive). The activity change, negative = cytotoxicity is 0.13% [at 15.8 µM] (inactive) in [2]; -4.11% [at 15.8 µM] (inactive) in [9]; -0.0571% [at 15.8 µM] (inactive) in [15]; -8.04% [at 15.8 µM] (inactive) in [16]; -3.22% [at 15.8 µM] (inactive) in test [17]. Besides, the viability change, negative = cytotoxic in test [3] was -0.527% [at 15.8 µM] (inactive). In addition, the activity change was -7.33% [at 15.8 µM, stronger effect = higher value] (inactive) in test [4] and -3.48% [at 15.8 µM, stronger effect = higher value] (inactive) in test [19]. Further, the activity change, negative = cytotoxic in [6] was 1.72% [at 15.8 µM] (inactive); in [14], 0.634% [at 15.8 µM] (inactive). Besides, in test [7], the cytotoxicity is -5.39% [at 15.8 µM] (inactive).
In the case of `COc1cc(-c2ccc(N=C=O)c(OC)c2)ccc1N=C=O`, the Potency entry in [1], in test [2], in test [3], in test [4], in test [5] and in test [6] was “inactive” throughout. The Potency entry in [7], in [8], in test [9], in test [10], in test [11] and in test [12] was “inactive” in each case. The Potency entry in test [13], in [14], in test [15], in [16], in test [19] and in [17] was “inactive” throughout. Also, the Potency result in [18] was “inactive”.
As for `O=c1c(-c2ccccc2)c1-c1ccccc1`, the Potency in test [1] is 5.35 µM (active); in test [2], 15.1 µM (active); in [3], 23.9 µM (active); in test [4], 5.35 µM (active); in test [6], 15.1 µM (active); in test [7] it was 10.7 µM (active). Also, the Potency in test [8] is 10.7 µM (active); in test [10], 5.35 µM (active); in [12], 9.52 µM (active); in [14] it was 19 µM (active); in test [15] it was 13.4 µM (active); in [16] it was 16.9 µM (active). The Potency result in [5], in [9], in [11], in [13], in test [19] and in test [17] was “inactive” throughout. For the same compound, in test [18], the Potency result was “inactive”.
For the compound `Nc1ccc2c3c(cccc13)-c1ccccc1-2`, the Potency is 39.3 µM (active) in test [1]; 24.8 µM (active) in test [2]; 44.1 µM (active) in test [4]; 39.3 µM (active) in test [5]; 44.1 µM (active) in test [7]; 44.1 µM (active) in [8]. For the same compound, the Potency is 44.1 µM (active) in test [10]; 24.8 µM (active) in [11]; 44.1 µM (active) in test [12]; 44.1 µM (active) in [13]; 24.8 µM (active) in test [15]; 19.7 µM (active) in [16]. The Potency in [19] was 44.1 µM (active); in test [18], 39.3 µM (active). Also, the Potency entry in [3], in test [6], in test [9], in test [14] and in [17] was “inactive” each time.
For the compound `COc1c(C)c2c(c(O)c1C/C=C(\C)CCC(=O)O)C(=O)OC2`, the Potency entry in test [1], in test [2], in test [3], in [4], in [6] and in test [7] was “inactive” each time. For the same compound, the Potency result in [8], in test [9], in test [10], in [12], in [13] and in [14] was “inactive” in each case. In addition, the Potency result in [15], in [16], in [19], in [17] and in test [18] was “inactive” throughout.
For `O=C(Nc1cccc(Cl)c1)OCC#CCCl`, the Potency in [1] was 43.6 µM (active); in [2], 54.9 µM (active); in test [3], 43.6 µM (active); in [6] it was 43.6 µM (active); in [14] it was 43.6 µM (active); in test [15], 49 µM (active). For the same compound, the Potency in test [16] was 43.6 µM (active). The Potency result in test [4], in [5], in test [9], in [11], in test [13] and in test [17] was “inactive” throughout. In addition, the Potency result in [18] is “inactive”.
Turning to `CC(C)CCCCCCCCCCCCCCC(=O)O`, the Potency entry in [1], in [2], in test [3], in [4], in test [5] and in [6] was “inactive” each time. The Potency result in test [7], in test [8], in test [9], in test [10], in test [11] and in test [12] was “inactive” each time. In addition, the Potency result in [13], in test [14], in test [16], in test [19], in [17] and in [18] was “inactive” in each case.
`CCCC(C)c1ccccc1O` (centres undefined): the Potency in test [1] and in test [10] was 49 µM (active) each time. The Potency entry in test [2], in test [3], in [6], in [9], in [13] and in [14] was “inactive” in each case. Further, the Potency result in test [15], in test [16] and in [17] was “inactive” throughout. In addition, the max response in test [20] is -11.1% (inactive).
Turning to `CCCCc1oc2ccc(NS(C)(=O)=O)cc2c1C(=O)c1ccc(OCCCN(CCCC)CCCC)cc1`, the Potency was 19 µM (active) in test [1]; 10.7 µM (active) in test [2]; 21.3 µM (active) in test [3]; 19 µM (active) in [4]; 9.52 µM (active) in [6]; 19 µM (active) in test [7]. In addition, the Potency in test [8] is 9.52 µM (active); in [10] it was 21.3 µM (active); in test [12], 19 µM (active); in test [13], 23.9 µM (active); in test [14], 19 µM (active); in test [15], 10.7 µM (active). The Potency in test [16] was 19 µM (active); in test [19], 23.9 µM (active); in test [18], 23.9 µM (active). Also, the Potency entry in test [9] and in [11] was “inactive” each time.
As for `CCCCCCCCOC(=O)c1ccc(O)cc1`, the Potency in test [1] was 38.8 µM (active) and 49 µM (active); in test [2], 27.4 µM (active); in test [4] it was 43.5 µM (active) and 43.6 µM (active); in [5], “inactive and 43.6 µM (active)”; in test [7], “inactive and 43.6 µM (active)”; in test [8], “inactive and 49 µM (active)”. For the same compound, the Potency was 43.5 µM (active) and 43.6 µM (active) in [10]; “inactive and 43.6 µM (active)” in test [12]; 24.5 µM (active) in test [15]; 43.5 µM (active) in test [16]; 48.8 µM (active) and 49 µM (active) in test [19]. Besides, the Potency result in test [3], in test [6], in test [9], in test [11], in test [14] and in test [17] was “inactive” throughout. Moreover, the Potency result in test [18] is “inactive”.
